# Source: PubChem BioAssay
# Values joined by “and” are separate entries in the source; they are usually repeats but may differ in a detail not shown here. Equal entries are not always repeated. For part of these data: Results with a measured potency or affinity are listed apart. Active and inactive are the calls of the source.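 How the source made its calls, unless noted: active means thallium flux through the channel raised or lowered by more than 3 SD from vehicle-only wells, actives on both sides; inactive means the rest.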
# Key:
# [1] = blockers of polyQ-driven CASP3 activation – cell-based (AID 1583); settings: polyglutamine-induced caspase-3 activation, cell assay; stronger effect = higher value;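 tested at 10 µM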
# [2] = yeast 75Q aggregation reduction – 75Q-TubU reporter (AID 1593); settings: Yeast 75Q polyglutamine aggregation reporter
# [3] = restoration of touch response, mutant HTT neurons – whole organism, C. elegans mechanosensory neurons, N-terminal huntingtin (AID 1599); settings: C. elegans polyQ-huntingtin mechanosensory neurons, stronger effect = higher value
# [4] = blockers of cytochrome c efflux from mitochondria – biochemical, purified mitochondria (AID 1603); settings: stronger effect = lower value;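 further: mouse liver mitochondria challenged with calcium chloride; signal normalized to the plate average as 100%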
# [5] = polyglutamine aggregate formation blockers (AID 1604); settings: polyglutamine-induced protein aggregation inhibition assay; stronger effect = higher value; tested at 2.5 µM
# [6] = glutamate transport activators, MN-1 cells, MN-1 cell line (AID 1612); settings: MN-1 motor neuron cells, stronger effect = higher value;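 further: tested at 1 µM final; 0% = mean of DMSO vehicle wells on each plate; positive means more glutamate uptake than control and negative means less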
# [7] = 75Q-TubH aggregate inhibition, S. cerevisiae, yeast (AID 1616); settings: S. cerevisiae 75Q-TubH polyglutamine aggregation suppression; stronger effect = higher value
# [8] = P. berghei load reduction in hepatocytes – cell-based, HepG2, luciferase luminescence, HepG2 viability, primary screen (AID 624349; in the data active means parasite load remaining mostly below about 12%, no sharp cut-off; inactive means mostly above about 10%;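 further: 100% = mean of DMSO negative control wells on the same plate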); settings: P. berghei liver stage in HepG2, luciferase luminescence, concentration not given here; parasite load remaining: stronger effect = lower value; viability: measured here: HepG2 viability without parasites
# [9] = signal quenchers or enhancers, Cy5 substrate/SSB – biochemical, NIH Clinical Collection, E. coli SSB, artefact control for HCV NS3 helicase inhibitor project (AID 743268; call rule not given here); settings: Cy5-oligo bound E. coli SSB, fluorescence interference
# [10] = modulation of C. elegans fzo-1 (AID 1259413; call rule not given here;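 further: fzo-1 mutant C. elegans worms in liquid wells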); settings: C. elegans fzo-1 modulator screen, mean read-out; stronger effect = higher value
# [11] = galactose survival enhancers in mitochondrial complex I cybrids – cell-based, galactose medium, ATP luminescence, primary screen (AID 1645843;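 active means z-score of at least 1.8 in each of two replicates, scored against plate mean and spread of sample wells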;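 further: positive z means more ATP and so rescue of galactose-driven cybrid death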); settings: complex I mutant cybrid cells, 72 h, stronger effect = higher value
# R275C = assay: BK channel mutant inhibitors and activators – cell-based, U2OS BacMam, thallium flux, beta subunits, selectivity assay, profiling panel (AID 1259406); settings: U2OS BacMam BK variants, at 30 µM;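 further: initial slope of Thallos dye fluorescence rise after thallium is added; log ratio against the mean of 0.3% DMSO vehicle wells on the same plate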
# R275C/beta1 = assay: as above; settings: U2OS BacMam BK variants, at 30 µM
# R275C/beta2Delta = assay: as above; settings: U2OS BacMam BK variants, at 30 µM
# [12] = compounds altering viability of human ES cells (AID 493140; call rule not given here;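 further: cells exposed to compounds for four days before counting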); settings: human embryonic stem cell survival screen; stronger effect = higher value
# F380Y/beta1 = assay: BK channel mutant inhibitors and activators – cell-based, U2OS BacMam, thallium flux, beta subunits, selectivity assay, profiling panel (AID 1259406); settings: U2OS BacMam BK variants, at 30 µM;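 further: initial slope of Thallos dye fluorescence rise after thallium is added; log ratio against the mean of 0.3% DMSO vehicle wells on the same plate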
# F380Y/beta4 = assay: as above; settings: U2OS BacMam BK variants, at 30 µM
# R275C/beta4 = assay: as above; settings: U2OS BacMam BK variants, at 30 µM
# R275C/Slo1WT/beta2 = assay: as above; settings: U2OS BacMam BK variants, at 30 µM
Structure (SMILES),inhibition [1] [%],score [2],rescue above control [3],cytochrome c release ratio [4],inhibition of aggregation [5] [%],glutamate uptake change [6] [%],aggregation suppression score [7],parasite load remaining [8],viability [8],fluorescence ratio [9],mean signal [10],z-score [11],log fold change Tl+ flux (R275C),log fold change Tl+ flux (R275C/beta1),log fold change Tl+ flux (R275C/beta2Delta),survival [12],log fold change Tl+ flux (F380Y/beta1),log fold change Tl+ flux (F380Y/beta4),log fold change Tl+ flux (R275C/beta4),log fold change Tl+ flux (R275C/Slo1WT/beta2)
CN(C)CCN(Cc1ccccc1)c1ccccn1,16.8,1.31,2.67,1.13,79.6,-25.1,1.09,50.9% (inactive) and 109% (inactive),82.5% and 67.3%,1.01 (inactive),272 (inactive),0.73 (inactive),0.027 (inactive),0.0111 (inactive),-0.0395 (inactive),–,–,–,–,–
CCn1cc(C(=O)O)c(=O)c2cc(F)c(N3CCNCC3)cc21,-2.25,0.92,3.5,0.95,52.4,-6.97,1.19,–,–,–,207 (inactive),0.67 (inactive),–,–,–,20.2 (inactive),–,–,–,–
NC(N)=NC(=O)c1nc(Cl)c(N)nc1N,17.4,0.64,-10.9,1.1,27.6,-1.52,1.02,–,–,0.95 (inactive),212 (inactive),–,-0.0162 (inactive),0.0417 (inactive),-0.00743 (inactive),8.17 (inactive),–,–,–,–
CC1(C)O[C@@H]2C[C@H]3[C@@H]4C[C@H](F)C5=CC(=O)C=C[C@]5(C)[C@H]4[C@@H](O)C[C@]3(C)[C@]2(C(=O)CO)O1,–,–,–,–,–,–,–,33.4% (inactive) and 143% (inactive),88.6% and 103%,1.07 (inactive),–,-1.48 (inactive),0.00271 (inactive),-0.0113 (inactive),-0.0208 (inactive),3 (inactive),0.017 (inactive),-0.0612 (inactive),0.0291 (inactive),0.0322 (inactive)
CNCCCC12CCC(c3ccccc31)c1ccccc12,-14.8,1.5,28.8,1.86,26.4,22.4,1.14,–,–,0.97 (inactive),255 (inactive),–,0.0254 (inactive),0.285 (active),0.217 (active),0.833 (inactive),–,–,–,–
